Hits are enriched below; roughly 3.1% of the tested compounds scored in any of these assays.
uPA surface inh: inhibitors of cell surface uPA generation. 330,000 compounds, 0.31% hits. cell surface uPA generation assay, qHTS. AID 540303. Potency, µM (series often up to 38.3 µM), actives largely listed as inhibitors; active means well fitted inhibition curve with a large enough effect; inconclusive means small, poorly fitted or top-dose-only effect; inactive means no such curve, though single readings can be large or run the other way; tested in mouse RAW 264.7 cells; further: nearly all actives have a fitted effect of over 55% in size
TSHR antagonist: antagonists of human thyroid stimulating hormone receptor; P16473; TSHR-expressing cells, TSH-stimulated cAMP HTRF, 2 h; hits give low values; activity change, negative = inhibition, % at 11.5 µM; 330,000 compounds, 0.2% hits;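 active means activity change below a set negative limit, meaning inhibition stronger than a set level, cut at about -70% in these data; inconclusive means activity change between two set negative limits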
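Inhibition of cAMP made by TSHR-expressing cells under TSH stimulation (4nM final, EC80; 2 h, 37 deg C) is quantified with a one-step lysis HTRF kit, anti-cAMP cryptate versus cAMP-d2.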
PTAP TSG101 blk: blocks PTAP/TSG101 interaction to inhibit HIV-1 budding; Fluorescence polarization, FITC-PTAP peptide / Tsg101 binding; Potency, µM (series often up to 115 µM), hits mostly inhibitors; 340,000 tested, under 10 active; AID 493005; active means well fitted inhibition curve with a large enough effect in the main read-out, with a control signal flat, not every such curve was filed as active; inconclusive means small, poorly fitted or top-dose-only effect, or effect the other way, or a change in a side signal; inactive means no such curve, though single readings can be large or run the other way
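Fluorescence polarization binding of Tsg101 binding domain (10 uM final) to FITC-labeled PTAP peptide (50 nM final) in HEPES pH 7.5 buffer with NaCl, Tween 20, EDTA, TCEP. Compounds added before peptide; binding 20 min at RT.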
VDR inh: vitamin D3 receptor (human) inhibition; VDR-SRC2-3 peptide fluorescence polarization, 2 h; Potency, µM, most hits filed as inhibitors; 400,000 compounds, 0.93% hits; AID 504847
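Compounds are added to VDR with labelled SRC2-3 coactivator peptide and held 2 h at room temperature. Inhibition of the VDR–peptide interaction is then read as a change in fluorescence polarization.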
PLK1 PBD inh: PLK1 (human) polo-box domain binding inhibition | Plk1 PBD binding of FITC phosphopeptide, fluorescence polarization | 360,000 compounds, 2.8% hits | AID 720504 | Potency, µM, hits mostly inhibitors; further: series mostly up to about 57 µM; nearly all actives have a fitted effect of over 65% in size
Target sequence (P53350 whole entry, looked up, the tested form may be a part): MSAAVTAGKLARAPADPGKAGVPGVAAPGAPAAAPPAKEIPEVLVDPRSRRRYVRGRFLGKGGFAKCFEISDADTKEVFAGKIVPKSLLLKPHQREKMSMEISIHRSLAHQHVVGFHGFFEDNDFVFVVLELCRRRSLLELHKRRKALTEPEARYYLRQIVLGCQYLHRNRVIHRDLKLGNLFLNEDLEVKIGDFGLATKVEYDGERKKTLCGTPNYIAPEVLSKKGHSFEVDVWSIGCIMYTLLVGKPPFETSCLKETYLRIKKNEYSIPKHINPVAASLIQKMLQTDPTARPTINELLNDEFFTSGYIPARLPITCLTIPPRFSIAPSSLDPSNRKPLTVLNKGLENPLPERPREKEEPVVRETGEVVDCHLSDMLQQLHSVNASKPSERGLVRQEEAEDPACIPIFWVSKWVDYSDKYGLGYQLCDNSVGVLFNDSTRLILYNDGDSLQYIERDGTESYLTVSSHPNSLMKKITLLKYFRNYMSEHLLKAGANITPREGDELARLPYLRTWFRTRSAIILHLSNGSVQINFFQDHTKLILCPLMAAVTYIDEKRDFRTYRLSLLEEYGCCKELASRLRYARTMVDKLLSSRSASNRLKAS
VDR inh confirm: inhibits human vitamin D receptor, primary hit validation | VDR-coactivator inhibition assay, qHTS confirmation | 840 compounds, 89% hits | Potency, µM, most hits filed as inhibitors | shares compounds with VDR inh
VDR FP: confirmation of human VDR-coactivator binding inhibitors, fluorescein label; VDR-coactivator binding, fluorescein fluorescence polarization; shares compounds with VDR inh; Potency, µM (titrated, usually from 57.1 µM), hits mostly inhibitors; 840 compounds, 48% hits
VDR bla: inhibits human VDR in beta-lactamase reporter cells | shares compounds with VDR inh | VDR beta-lactamase reporter cells, FRET ratio; cells co-treated with VDR agonist LG190178 | Potency, µM (series often up to 46.1 µM), usual class: inhibitors | 840 compounds, 23% hits | AID 602202
VDR viability: cytotoxic in counter-screen for VDR inhibitors; 840 compounds, 18% hits; cytotoxicity counter-screen, cell viability, qHTS; Potency, µM (highest dose often 48.3 µM), actives largely listed as cytotoxic; shares compounds with VDR inh; further: nearly all actives have a fitted effect of over 75% in size
Of the large screens only hits and unclear results are named; the others gave an inactive call (follow-up assays come after a bar, where shown). Unless noted, the call rests on the fitted dose curve; in most records, active means well fitted curve in the direction sought with a large enough effect; inconclusive means small, poorly fitted or top-dose-only effect, or another doubt; inactive means no such curve, though single readings can be large; an effect the other way counts as inactive or inconclusive.

COc1ccc(-c2oc(=O)c3cc(OC)c(OC)cc3c2-c2ccc3c(c2)OCO3)cc1	none
COc1cc(/C=C2/C(=O)ON=C2C)cc(Cl)c1O	VDR inh 89µM | VDR inh confirm 27 | VDR FP inactive | VDR bla inactive | VDR viability inactive
Nc1nc(SCC(=O)NCCO)nc2sc3c(c12)CCCC3	PLK1 PBD inh 23.8µM
Nc1nc(N)c2nc(-c3ccccc3)c(N)nc2n1	uPA surface inh inconclusive
O=C(O)c1cc(/C=C/C(=O)c2cc(F)ccc2O)c2c(c1)COCO2	uPA surface inh inconclusive, VDR inh 25µM, PLK1 PBD inh inconclusive | VDR inh confirm 6.7 | VDR FP inconclusive | VDR bla inactive | VDR viability inconclusive
N#CCCn1c(=O)c(-c2ccccc2)nc2cnc(N3CCOCC3)nc21	none (no result: uPA surface inh, TSHR antagonist, PTAP TSG101 blk, PLK1 PBD inh)
COc1cc(/C=C2\SC(c3ccc(C)cc3)=NC2=O)ccc1O	VDR inh inconclusive
COc1cc(/C=C2\C(=O)ON=C2c2ccc(Cl)cc2)ccc1O	VDR inh inconclusive, PLK1 PBD inh inconclusive (no result: TSHR antagonist) | VDR inh confirm 7.1 | VDR FP inconclusive | VDR bla inconclusive | VDR viability inactive
COc1ccccc1-c1nnc(SCc2ccccn2)n1C	none (no result: PTAP TSG101 blk)
CCOC(=O)/C(=C\c1ccc(Cl)cc1)c1nc2sc(C)c(C)c2c(=O)[nH]1	VDR inh 25µM, PLK1 PBD inh 7.5µM | VDR inh confirm 5.3 | VDR FP inconclusive | VDR bla inconclusive | VDR viability 15µM
CCOC(=O)/C(C#N)=C1\C(=O)N(Cc2ccccc2)c2ccccc21	VDR inh 28µM, PLK1 PBD inh 3.4µM | VDR inh confirm 6.7 | VDR FP inconclusive | VDR bla inactive | VDR viability inactive
O=C(O)c1cccc(Nc2cc(Cl)c3nonc3c2[N+](=O)[O-])c1	VDR inh 13µM, PLK1 PBD inh 12µM | VDR inh confirm 8.4 | VDR FP 20µM | VDR bla inactive | VDR viability inactive
Cc1cccc(C(=O)NNC(=O)C(=O)NC(C)(C)C)c1	none
Cc1ccc(CNC(=O)c2nn(-c3ccc(Cl)cc3)nc2CO)cc1	none (no result: uPA surface inh, TSHR antagonist, PTAP TSG101 blk, PLK1 PBD inh)
COc1ccc(CN(C)Cc2c(O)ccc3ccccc23)cc1	PLK1 PBD inh inconclusive
O=C(CCC1N=C2c3ccccc3N=C(SCc3cccc(Cl)c3)N2C1=O)NCc1cccs1 (centres undefined)	none (no result: uPA surface inh, TSHR antagonist, PTAP TSG101 blk, PLK1 PBD inh)
CCCOc1ccc(/C=C2/C(=O)ON=C2C)cc1Cl	VDR inh 18µM, PLK1 PBD inh 1.1µM | VDR inh confirm 7.5 | VDR FP inconclusive | VDR bla inactive | VDR viability inactive
COc1ccc(CCNC(=O)CSc2ccc3ccccc3c2)cc1OC	VDR inh inconclusive
COc1ccccc1NC(=O)CN(Cc1ccco1)C(=O)c1ccc(N2CCCC2=O)cc1	none
Cc1ccc(NC(=O)Cn2cc3c(n2)CCC(C)C3)cc1C (centres undefined)	none (no result: uPA surface inh, TSHR antagonist, PTAP TSG101 blk, PLK1 PBD inh)
Nc1nc2c(s1)CCc1c-2cnn1-c1ccccc1	VDR inh 20µM, PLK1 PBD inh 2.7µM | VDR inh confirm 4.5 | VDR FP 4µM | VDR bla inconclusive | VDR viability inconclusive
CCc1nnc(NC(=O)c2ccc(Cl)c(S(=O)(=O)N3CCc4ccccc43)c2)s1	none
CCOc1ccc(Cl)cc1/C=C1/C(=O)ON=C1C	VDR inh inconclusive, PLK1 PBD inh inconclusive | VDR inh confirm 8.9 | VDR FP 3.5µM | VDR bla inactive | VDR viability inactive
Cc1cc(C(=O)COC(=O)c2ccccc2Br)c(C)n1CC1CCCO1 (centres undefined)	none
CC(C)(C)c1cc(=O)n(-c2ccccc2)[nH]1	VDR inh 10µM | VDR inh confirm 8.9 | VDR FP 8.9µM | VDR bla inactive | VDR viability inactive
COc1ccc([N+](=O)[O-])cc1NC(=O)CCN1CCN(C)CC1	none
O=C(Nc1ccccc1O)c1ccccc1O	none
O=[N+]([O-])c1c(Nc2ccccn2)cc(Cl)c2nonc12	VDR inh inconclusive | VDR inh confirm 3.4 | VDR FP inconclusive | VDR bla 3.7µM | VDR viability 5.8µM
COc1ccccc1C(=O)NC(=O)Nc1ccc(-n2nc(C(F)(F)F)cc2C(F)(F)F)cc1	none (no result: uPA surface inh, TSHR antagonist, PTAP TSG101 blk, PLK1 PBD inh)
Nc1c(N2CCCC2)cc(Cl)c2nonc12	VDR inh inconclusive, PLK1 PBD inh 21µM (no result: uPA surface inh) | VDR inh confirm 5 | VDR FP 2.8µM | VDR bla inactive | VDR viability inactive
O=C(NCc1cccnc1)/C(=C\c1ccc(-c2ccc(Cl)c(Cl)c2)o1)S(=O)(=O)c1ccccc1	uPA surface inh 10µM, TSHR antagonist inconclusive, VDR inh 40µM | VDR inh confirm 15 | VDR FP inconclusive | VDR bla 12µM | VDR viability 15µM
O=[N+]([O-])c1c(Nc2ccc(O)cc2)cc(Cl)c2nonc12	uPA surface inh inconclusive, TSHR antagonist -102, VDR inh inconclusive, PLK1 PBD inh 1.7µM | VDR inh confirm 2.5 | VDR FP 2µM | VDR bla inconclusive | VDR viability 9.5µM
Cc1ccc(/C(O)=C2/C(=O)C(=O)OC2c2ccc(Cl)cc2)cc1 (centres undefined)	VDR inh inconclusive, PLK1 PBD inh inconclusive | VDR inh confirm 11 | VDR FP 10µM | VDR bla inactive | VDR viability inactive
CN(C)c1ccc(C(=S)N2CCN(c3ccc([N+](=O)[O-])cc3)CC2)cc1	VDR inh 79µM, PLK1 PBD inh 11µM | VDR inh confirm 27 | VDR FP inconclusive | VDR bla inactive | VDR viability inactive
O=[N+]([O-])c1ccc(/C=C2\CCC(C3=CCCC3)=C2N2CCOCC2)cc1	VDR inh inconclusive | VDR inh confirm inconclusive | VDR FP inconclusive | VDR bla inconclusive | VDR viability inactive
CC(=O)NC1=CC(=O)c2nonc2C1=O	VDR inh 56µM (no result: uPA surface inh, TSHR antagonist, PTAP TSG101 blk, PLK1 PBD inh) | VDR inh confirm 2.5 | VDR FP 2.5µM | VDR bla 2.9µM | VDR viability 3.8µM
CCCCn1c(=O)c2oc3ccccc3c2n(CC(=O)Nc2cccc(Cl)c2C)c1=O	none (no result: uPA surface inh, TSHR antagonist, PTAP TSG101 blk, PLK1 PBD inh)
N#CC1=C(Nc2ccccc2Cl)SC(c2ccccc2O)NC1=O (centres undefined)	VDR inh 20µM, PLK1 PBD inh inconclusive | VDR inh confirm 3.8 | VDR FP inconclusive | VDR bla inactive | VDR viability inactive
